Test [1] in a line: UWB1.289 Cancer Cell Toxicity qHTS against the NCATS CANVASS Library (AID 1347347). Also: series mostly up to about 38 µM; nearly all actives have a fitted effect of over 60% in size. In short, it runs like this: (§1)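 ATP content after 72 h treatment, detected by CellTiter-Glo luminescence (15min room-temperature development), reflects cell viability. Wells contained 1000 cells and received compounds at 11 concentrations.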
On the technique in general: Quantitative high-throughput screening tests each substance at several concentrations.

Test [2] can be described thus: OV-SAHO Cancer Cell Toxicity qHTS against the NCATS CANVASS Library (AID 1347348). Also: series mostly up to about 38 µM; nearly all actives have a fitted effect of over 55% in size. In short, it runs like this: as §1
Test [3] can be described thus: Panc-1005 Cancer Cell Toxicity qHTS against the NCATS CANVASS Library (AID 1347349). Also: series mostly up to about 38 µM; nearly all actives have a fitted effect of over 60% in size. In short, it runs like this: as §1
Test [4] can be described thus: A2780 Cisplatin Sensitive Ovarian Cancer Cell Toxicity qHTS against the NCATS CANVASS Library (AID 1347353). Also: nearly all actives have a fitted effect of over 60% in size. In short, it runs like this:
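Quantitative HTS format: eleven compound concentrations applied to pre-seeded cells, 72 h incubation at 37 °C, then ATP detection by luminescence.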

The nature of test [5]: UWB1.289-WTBRCA1 Cancer Cell Toxicity qHTS against the NCATS CANVASS Library (AID 1347354). In short, it runs like this:
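Using an ATP-based luminescent reagent after three days of treatment, toxicity is scored across an eleven-concentration range in wells holding 1000 cells each.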

Test [6] is described as follows: HEK293 18hr Apoptosis Induction qHTS against the NCATS CANVASS Library (AID 1347357). In short, it runs like this: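 HEK293 cells (500/well, DMEM + 10% FBS) treated with an 11-point series for 18 h at 37 degrees C. Caspase-3/7 activity read by Caspase-Glo luminescence after 15 min at room temperature.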
The test system of test [7] is NAD(P)H diaphorase (Clostridium kluyveri). Kind of test: Diaphorse counterscreen qHTS: Assay Interference Panel against the NCATS CANVASS Library (AID 1347362). In short, it runs like this:
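Clostridium kluyveri diaphorase in PBS + 0.01% Tween-20 preincubated 15 min with compounds. Resazurin and NADH then added for 5 min at room temperature in the dark; resorufin fluorescence read (ex 525, em 598).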
For orientation: The purpose of a counterscreen is to sort out artefacts and off-target activity.

Test [8] can be described thus: KB-8-5-11 Cancer Cell Toxicity qHTS against the NCATS CANVASS Library (AID 1347364). Also: nearly all actives have a fitted effect of over 75% in size. In short, it runs like this: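 Luminescent ATP signal (CellTiter-Glo, 10 min at room temperature) measured cell survival of KB-8-5-11 after 72 hr compound treatment. For confirmation, the cells were also grown with 1uM tariquidar.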
A short description of test [9]: SDT Cancer Cell Toxicity qHTS against the NCATS CANVASS Library (AID 1347365).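 Also: SDT canine glioma cells 500 per well in 1536 well plates; series mostly up to about 46 µM; nearly all actives have a fitted effect of over 60% in size.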 In short, it runs like this: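 Canine SDT glioma cell toxicity was scored by ATP-dependent luminescence after a 72 hr incubation with an 11-point compound series.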
A short description of test [10]: G06 Cancer Cell Toxicity qHTS against the NCATS CANVASS Library (AID 1347368). Also: nearly all actives have a fitted effect of over 60% in size. Also: potency is read from the fitted curve at half-maximal effect. In short, it runs like this:
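Quantitative HTS in G06 cells (dog glioma): 72 hr treatment, 11 concentrations, then ATP-based luminescent viability readout; bortezomib 0.1 nM–4.6 uM final as reference.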

The nature of test [11]: qHTS for ATAD5 Antagonist screened against the NCATS CANVASS Library (AID 1347370).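 Also: HEK293T cells carrying an ATAD5 luciferase reporter co-treated with 10 µM 5-fluorouridine; series mostly up to about 46 µM; nearly all actives have a fitted effect of over 65% in size.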 In short, it runs like this:
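HEK293T-ATAD5 luc reporter, 2000 cells/well; 5hr attach; cpd + 10 uM 5-FUrd; 16hr 37C, 5% CO2. Readouts: CellTiter-Fluor fluorescence (1hr), then Amplite luciferase luminescence (30min RT).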

Test [12] is described as follows: qHTS for Hypoxia signaling pathway (HIF-1) antagonists against the NCATS CANVASS Library (AID 1347374). In short, it runs like this: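 Beta-lactamase reporter under HRE control in ME-180 cells; CoCl2 stimulus (60 uM solution as added), compounds 11-pt qHTS, 17 h 37C. CCF4 dye 2 h RT, 460/530 nm emission. CellTiter-Glo viability in same wells.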
The nature of test [13]: qHTS for Hypoxia signaling pathway (HIF-1) agonists against the NCATS CANVASS Library (AID 1347375). In short, it runs like this:
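An HRE-beta-lactamase ME-180 line is exposed for 17 h to an 11-point compound series, then read by CCF4-AM FRET. Cytotoxicity is measured in parallel in the same wells with CellTiter-Glo, and autofluorescence is checked separately.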

A short description of test [14]: Cytotoxicity qHTS for assessment of Hepg2 cells membrane integrity screened against the NCATS CANVASS Library (AID 1347387). In short, it runs like this: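 Membrane damage in HepG2 monolayers was estimated from released LDH, measured with CytoTox-ONE (ex 560/em 590 nm), after 5 hr treatment across 0.59 nM - 46 uM final.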
Test [15] in a line: qHTS for activators of Nrf2/ARE signaling pathway screened against the NCATS CANVASS Library (AID 1347391). Also: nearly all actives have a fitted effect of over 60% in size. Also: potency is read from the fitted curve at half-maximal effect. In short, it runs like this: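 Activation of Nrf2/ARE was scored in ARE-bla HepG2 cells after 16 h compound exposure using CCF4 beta-lactamase fluorescence ratio readings.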
Test [16] can be described thus: qHTS for activators of dead-cell proteases activity screened against the NCATS CANVASS Library (AID 1347392).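 Also: luminescence from protease leaking out of membrane-damaged cells cleaving impermeant substrate; rising signal means more cytotoxicity.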 In short, it runs like this: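 HepG2, 2000 cells/well, 18 h attach; cpd 11-pt, 5 h 37C 5% CO2; CytoTox-Glo (AAF-aminoluciferin) 15 min RT; luminescence read.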
The nature of test [17]: Vero-766 cells viability qHTS against the NCATS CANVASS Library: Counterscreen for Zika virus inhibition assay (AID 1347394). Also: nearly all actives have a fitted effect of over 60% in size. Also: potency is read from the fitted curve at half-maximal effect. In short, it runs like this: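 Vero 766 cells (1000/well), without Zika virus, were exposed to compounds for 72 h at 37C. Viability was measured by CellTiter Glo luminescence. Media-only wells served as 100% inhibition.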
Test [18] can be described thus: qHTS for inhibitors of Wild type Zika virus screened against the NCATS CANVASS Library (AID 1347396).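 Also: ATP luminescence of surviving cells so rescue from viral cell killing; series mostly up to about 46 µM.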 In short, it runs like this: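 Vero 766 (African green monkey) cells, 1000 per well, attached overnight, then compounds were added in an 11-point series before wild-type Zika virus infection. After 72 h at 37C, cell viability was read as CellTiter Glo luminescence.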

Test [19] is described as follows: Redox Reaction Profiling qHTS: Assay Interference Panel against the NCATS CANVASS Library (AID 1347401). In short, it runs like this: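 Fluorescence read-out (525 nm excitation, 598 nm emission) at time zero and after 15 min in the dark tracked resorufin formation. Mix: 5 uM resazurin, 200 uM DTT, HEPES pH 7.3 buffer with NaCl.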
The test system of test [20] is Zika virus NS2B-NS3 protease (linked construct). Nature of the test: Primary screen NINDS Rhodamine qHTS for Zika virus inhibitors (AID 1347160). Also: potency is read from the fitted curve at half-maximal effect; nearly all actives have a fitted effect of over 55% in size. In short, it runs like this:
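Each compound, titrated, sat 15 min with 25 nM linked protease before 1.5 microM Rhodamine110 substrate went in. Fluorescence gain over the next 15 min, in pH 8.0 Tris with Tween 20, gave Hill-fitted curves.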

Structures are written as SMILES. Records with an inconclusive call do not appear. Unmarked numbers belong to inactive results. Active and inactive are the calls of the source. Calls follow the shape of the dose curve; as a rule, active = well fitted curve in the direction sought with a large enough effect; inconclusive = small, poorly fitted or top-dose-only effect, or another doubt; inactive = no such curve, though single readings can be large; an effect the other way counts as inactive or inconclusive.

As to `C[C@]12CC[C@]3(C1)[C@H](CC2=O)CC(OC(=O)c1ccccc1)[C@H]1[C@@](CO)(C(=O)O)CCC[C@@]13C` (stereo partly specified), the Potency entry in test [1], in test [2], in test [3], in [4], in [5] and in test [6] was “inactive” throughout. Also, the Potency result in [7], in test [8], in test [9], in [11], in test [12] and in test [13] was “inactive” in each case. In addition, the Potency entry in test [16], in [17], in test [18] and in test [19] was “inactive” in each case. Also, the Potency in [10] is 10.5 µM (active); in test [15], 18.6 µM (active). Moreover, the call in [14] was inactive.
Regarding `C/C1=C\CC(=O)/C=C/C=C\c2csc(n2)[C@@H](C)NC(=O)C[C@@](S)([C@@H](C)C(=O)O)CC1`, the Potency in [20] was 7.82 µM (active); in test [15], 18.6 µM (active). For the same molecule, the Potency entry in [1], in [2], in [3], in test [4], in test [5] and in test [8] was “inactive” in each case. Moreover, the Potency entry in test [9], in test [10], in test [11], in test [13] and in [18] was “inactive” each time. Also, the molecule was called inactive in [14].
For `CCCCCCC[C@@H](C/C=C/CCC(=O)NCCc1c[nH]c2ccccc12)OC`, the Potency was 49.3 µM (active) in test [20] and 23.4 µM (active) in [17]. The Potency result in test [2], in test [3], in test [4], in test [5], in test [6] and in [7] was “inactive” each time. Further, the Potency entry in test [8], in [10], in test [12], in test [13], in test [15] and in test [16] was “inactive” in each case. Besides, the Potency result in [19] was “inactive”. Besides, the outcome in [14] was inactive.
As to `C=C1C[C@@]23C=CC(=O)[C@@](C)(CCC(=O)Nc4c(O)ccc(C(=O)O)c4O)C2C[C@@H]1CC3O` (stereo partly specified), the Potency in [20] was 49.3 µM (active). Besides, the Potency entry in test [1], in test [4], in [5], in test [6], in test [7] and in test [8] was “inactive” throughout. For the same molecule, the Potency result in test [9], in [10], in test [11], in [12], in test [13] and in test [15] was “inactive” each time. Also, the Potency result in [16], in test [18] and in test [19] was “inactive” each time. For the same molecule, the molecule was classed as inactive in [14].
For the molecule `C[C@@H]1O[C@@H](O[C@@H]2[C@@H](O)[C@H](O[C@@H]3[C@@H](O)[C@@H](O)C(O[C@H]4[C@H](OC(=O)[C@]56CCC(C)(C)C[C@H]5C5=CCC7[C@@]8(C)C[C@H](O)[C@H](O[C@@H]9C[C@H](CO)[C@@H](O)[C@H](O)[C@H]9O)[C@@](C)(CO)C8[C@H](O)C[C@@]7(C)[C@]5(C)CC6)OC[C@H](O)[C@@H]4O)O[C@H]3C)OC[C@H]2O)[C@H](O)[C@H](O)[C@H]1O` (stereo partly specified), the Potency entry in [3], in test [4], in test [5], in test [6], in test [7] and in test [8] was “inactive” in each case. The Potency entry in test [9], in [11], in test [12], in test [13], in test [15] and in [17] was “inactive” each time. Besides, the Potency entry in [18] and in test [19] was “inactive” in each case. For the same molecule, in [14], the molecule was called inactive.

The record behind these values is PubChem BioAssay (NCATS).
